Laboratory results taken from PubChem BioAssay (NCATS).
Where “and” joins values, the source holds several entries; their conditions need not be identical. Equal values may be shown once. Records with an inconclusive call do not appear. Calls of active or inactive are those of the source. Calls follow the shape of the dose curve; as a rule, active = well fitted curve in the direction sought with a large enough effect; inconclusive = small, poorly fitted or top-dose-only effect, or another doubt; inactive = no such curve, though single readings can be large; an effect the other way counts as inactive or inconclusive.

Columns and labels:
[1] = molecular target: Cellular tumor antigen p53 (Homo sapiens) (UniProt P04637); experiment: Primary qHTS for small molecule compounds that upregulate eGFP-tagged delta133p53alpha (in N-terminal) cells. (AID 2060322); conditions: NCI-H358 eGFP-delta133p53alpha fluorescence, 24 h; activation: stronger effect = higher value;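 also: cells pre-induced with doxycycline then dosed without doxycycline; series mostly up to about 56 µM; 0% = DMSO vehicle and 100% = reference activator; nearly all actives have a fitted effect of over 75% in size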
Sequence of Cellular tumor antigen p53 (Homo sapiens) (P04637 whole entry, looked up): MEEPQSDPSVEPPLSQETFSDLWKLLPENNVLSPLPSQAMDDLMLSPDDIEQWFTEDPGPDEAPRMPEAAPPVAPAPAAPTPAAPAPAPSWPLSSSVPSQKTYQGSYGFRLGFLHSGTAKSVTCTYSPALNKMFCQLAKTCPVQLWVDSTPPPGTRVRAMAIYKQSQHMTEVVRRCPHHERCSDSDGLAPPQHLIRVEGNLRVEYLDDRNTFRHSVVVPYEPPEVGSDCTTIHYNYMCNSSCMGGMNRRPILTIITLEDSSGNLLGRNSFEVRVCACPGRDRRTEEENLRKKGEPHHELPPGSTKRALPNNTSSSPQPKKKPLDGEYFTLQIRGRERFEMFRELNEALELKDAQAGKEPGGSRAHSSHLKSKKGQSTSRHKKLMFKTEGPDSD
Procedure, shortened: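 NCI-H358 cells pre-induced 24 h with 10 ng/ml doxycycline for eGFP-delta133p53alpha, plated dox-free and exposed 24 h at 37C to titrated compounds. Fixed, Hoechst-stained; gated GFP peak intensity by laser scanning cytometry, normalized to DMSO (0%) and 57.5 uM 5-azacytidine (100%).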

[2] = molecular target: Aldehyde dehydrogenase, mitochondrial (Homo sapiens) (UniProt P05091); experiment: qHTS for Inhibitors of the Aldehyde Dehydrogenase Family (ALDH2) Primary screen (AID 2061308);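 also: plate controls were vehicle for no effect and reference inhibitor for full effect; nearly all actives have a fitted effect of over 55% in size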
[3] = molecular target: Retinaldehyde dehydrogenase 3 (Homo sapiens) (UniProt P47895); experiment: qHTS for Inhibitors of the Aldehyde Dehydrogenase Family (ALDH1A3) Validation screen (AID 2061312); also: % is scaled to controls: 0 for no effect and ±100 for the full control effect; nearly all actives have a fitted effect of over 45% in size
[4] = molecular target: Retinaldehyde dehydrogenase 3 (Homo sapiens) (UniProt P47895); experiment: qHTS for Inhibitors of the Aldehyde Dehydrogenase Family (ALDH1A3) Primary screen (AID 2061315);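 also: plate controls were DMSO vehicle for no effect and reference inhibitor for full effect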

O=C(O)C[C@@H](NC(=O)c1cc(-c2ccc(-c3ccncc3)cc2)cs1)c1ccccc1
inactive: activation [1] -1.43% | Potency [2] | Potency [3] | Potency [4]

CN(C)c1nc(Cc2ccc(NC(=O)c3ccc(C(F)(F)F)cc3)cc2)nc(N(C)C)c1CC(=O)O
inactive: activation [1] -14.6% and -1.43% | Potency [2] | Potency [3] | Potency [4]

O=C(Nc1ccc(-n2nc(C(F)(F)F)cc2C(F)(F)F)cc1)c1ccncc1F
inactive: activation [1] -5.25% | Potency [2] | Potency [3] | Potency [4]

C[C@@H](O[C@H]1OCCN(Cc2nn(P(=O)(O)O)c(=O)[nH]2)[C@H]1c1ccc(F)cc1)c1cc(C(F)(F)F)cc(C(F)(F)F)c1
inactive: activation [1] 10% | Potency [2] | Potency [3] | Potency [4]

Nc1c(-c2ccccc2)nc(Cl)c2c(O)n[nH]c(=O)c12
inactive: activation [1] -1.91% | Potency [2] | Potency [3] | Potency [4]

CC1(C)[C@H]2C[C@H](C/C=C\CCCC(=O)O)[C@@H](NC(=O)c3csc4ccc(O)cc34)[C@@H]1C2
inactive: activation [1] -4.77% | Potency [2] | Potency [3] | Potency [4]

Cc1occc1C(=O)n1ccnc1
inactive: activation [1] 1.43% | Potency [2] | Potency [3] | Potency [4]
